Experimental data published in PubChem BioAssay.
Calls of active or inactive are those of the source.

Key:
Albumin (Bos taurus) = Albumin (Bos taurus) (UniProt P02769); experiment: bovine serum albumin binders on microarray, profiling panel, artefact control for SMM control protein annotation, biochemical, small-molecule microarray, Alexa647 label, 635/667 nm fluorescence (AID 1118); settings: BSA-A647 binding, fluorescence 635 nm, higher = more signal;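 note: score merges 667 nm emission intensity and signal-to-noise per printed compound spot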
[1] = small-molecule microarray binders of probe aXIP, primary screen, biochemical, NeuroSMM set, 635/667 nm fluorescence (AID 1119); settings: higher = more signal, called active from +8 up or from −8 down;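 note: probe is the protein aXip251-270 applied at 1 µg/mL to compound-printed slides; binding of probe to printed compounds measured as 667 nm fluorescence plus signal to noise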
[2] = small-molecule binders of probe aNOTCH3, primary screen, biochemical, small-molecule microarray, 635/667 nm fluorescence (AID 1120); settings: higher = more signal;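 note: probe is a biotin-tagged antibody raised against NOTCH3 rather than NOTCH3 protein; score merges spot fluorescence near 667 nm with spot signal to noise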
[3] = small-molecule binders of probe aNOTCH2, primary screen, biochemical, small-molecule microarray, 635/667 nm fluorescence (AID 1121); settings: higher = more signal;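 note: score merges feature fluorescence read at 667 nm with its signal to noise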
[4] = target: Carbonic anhydrase 2 (Homo sapiens) (UniProt P00918); experiment: CAII small-molecule binders, profiling panel, biochemical, small-molecule microarray, Alexa647-labelled CAII (AID 1122); settings: CAII-A647 binding fluorescence, higher = more signal
[5] = COS7 lysate on small-molecule microarray, probe aHis, 635 nm (AID 1123); settings: COS7 cell lysate, fluorescence, higher = more signal;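 note: z-score combines 667nm fluorescence intensity with signal-to-noise per printed compound spot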
[6] = compound binding in COS7 lysate, probe aLAP1, primary screen, cell lysate, small-molecule microarray (AID 1124); settings: probe aLAP1, fluorescence, higher = more signal;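 note: lysate comes from COS7 cells expressing LAP1 and is applied at 0.3 µg/mL; score merges spot fluorescence near 667 nm with signal-to-noise over triplicate slides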
Sam68 (KHDRBS1) = experiment: Sam68 small-molecule binders, primary screen, biochemical, small-molecule microarray, 635 nm fluorescence (AID 1125); settings: small-molecule microarray binding, higher = more signal;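 note: score merges 667 nm channel intensity with signal to noise over triplicate slides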
[7] = test system: Chordin-like protein 2 (CHRDL2); experiment: CHRDL2 small-molecule binders, primary screen, biochemical, small-molecule microarray, 635 nm fluorescence (AID 1126); settings: small-molecule microarray binding, fluorescence 635 nm; higher = more signal;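 note: printed compound slides probed with Chrdl2 protein at 4 µg/mL for 1 h at 4 C; score merges 667 nm emission intensity with signal to noise over three replicate slides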
[8] = target: Concanavalin-A (Canavalia ensiformis) (UniProt P02866); experiment: ConA small-molecule binders, primary screen, artefact control for SMM control protein annotation, biochemical, small-molecule microarray, Alexa647 label, 635 nm (AID 1127); settings: ConA-A647 binding fluorescence, higher = more signal;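 note: z combines 667 nm emission intensity with signal-to-noise across three replicate slides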
[9] = anti-His antibody binders, primary screen, artefact control for SMM control protein annotation, biochemical, small-molecule microarray, 635 nm fluorescence (AID 1128); settings: anti-His Alexa647 antibody binding, higher = more signal;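 note: score merges feature fluorescence with signal-to-noise for each printed compound spot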
[10] = test system: Human papillomavirus type 1a E7 protein (residues 1-88); experiment: HPV1a E7 small-molecule binders, primary screen, biochemical, small-molecule microarray, residues 1-88, 635 nm (AID 1129); settings: small-molecule microarray binding, fluorescence 635 nm; higher = more signal
[11] = target: Focal adhesion kinase 1 (Homo sapiens) (UniProt Q05397); experiment: small-molecule microarray binders of FAK, primary screen, biochemical, 635/667 nm fluorescence, BSA, DTT (AID 1130); settings: PTK2 binding, 635 nm fluorescence, higher = more signal;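 note: composite of spot emission at 667 nm and signal to noise over triplicate slides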
[12] = test system: Fibrinogen (Alexa647-labelled); experiment: fibrinogen binders on compound microarrays, profiling panel, artefact control for SMM control-protein annotation, biochemical, small-molecule microarray, 635/667 nm fluorescence (AID 1131); settings: fibrinogen-A647 binding fluorescence, higher = more signal;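 note: z-score merges 667 nm fluorescence with per-spot signal-to-noise over triplicate slides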
[13] = target: Follistatin (Homo sapiens) (UniProt P19883); experiment: follistatin binders on small-molecule microarrays, primary screen, biochemical, small-molecule microarray, 635/667 nm fluorescence (AID 1132); settings: FST binding, 635 nm fluorescence, higher = more signal
[14] = target: Fibroblast growth factor 2 (Homo sapiens) (UniProt P09038); experiment: FGF2 binders on small-molecule microarrays, primary screen, biochemical, small-molecule microarray, 635/667 nm fluorescence (AID 1133); settings: small-molecule microarray binding, FGF2, fluorescence 635/667; higher = more signal
[15] = mitochondrial membrane potential change in A549 cells, profiling panel, cell-based, JC-1 fluorescence, basal, 24 h, 100 nL (AID 1138); settings: higher = more signal;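 note: A549 lung adenocarcinoma cells under basal conditions with no added stimulus; test concentration not given here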
Lefty1 = Lefty1 binders on small-molecule microarrays, primary screen, biochemical, small-molecule microarray, 635/667 nm fluorescence (AID 1139); settings: small-molecule microarray binding, fluorescence 635/667; higher = more signal
[16] = test system: wheat germ agglutinin (Triticum aestivum), Alexa647-labelled; experiment: wheat germ agglutinin binders on compound microarrays, profiling panel, artefact control for SMM control-protein annotation, biochemical, small-molecule microarray, 635/667 nm fluorescence (AID 1140); settings: WGA-A647 binding, 635 nm fluorescence, higher = more signal;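 note: score merges 667 nm feature emission with signal to noise over triplicate slides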
[17] = target: Luciferin 4-monooxygenase (Photinus pyralis) (UniProt P08659); experiment: firefly luciferase enzyme inhibitors, primary screen, biochemical, luminescence, purified enzyme, 2006 set (AID 1141); settings: SteadyGlo luminescence, 30 min, higher = more signal, called active from +8 up or from −8 down;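 note: cell-free assay with purified firefly luciferase at 100 ng per well in PBS; test concentration not given here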
Chain of Luciferin 4-monooxygenase (Photinus pyralis) (P08659 whole entry, looked up): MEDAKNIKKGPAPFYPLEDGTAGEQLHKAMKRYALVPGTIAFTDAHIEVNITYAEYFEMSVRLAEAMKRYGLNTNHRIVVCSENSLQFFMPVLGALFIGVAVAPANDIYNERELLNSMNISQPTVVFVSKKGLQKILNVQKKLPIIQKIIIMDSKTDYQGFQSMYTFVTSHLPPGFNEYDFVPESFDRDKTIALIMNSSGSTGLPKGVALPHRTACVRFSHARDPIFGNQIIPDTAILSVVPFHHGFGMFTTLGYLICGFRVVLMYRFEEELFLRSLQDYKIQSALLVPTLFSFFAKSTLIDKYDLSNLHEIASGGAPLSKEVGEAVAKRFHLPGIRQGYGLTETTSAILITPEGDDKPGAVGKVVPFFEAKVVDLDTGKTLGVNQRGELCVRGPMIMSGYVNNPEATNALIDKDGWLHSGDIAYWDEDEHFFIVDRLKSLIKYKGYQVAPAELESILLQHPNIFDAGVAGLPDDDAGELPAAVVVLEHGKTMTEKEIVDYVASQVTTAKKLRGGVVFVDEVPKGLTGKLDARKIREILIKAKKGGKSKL

Chain of Concanavalin-A (Canavalia ensiformis) (P02866 whole entry, looked up): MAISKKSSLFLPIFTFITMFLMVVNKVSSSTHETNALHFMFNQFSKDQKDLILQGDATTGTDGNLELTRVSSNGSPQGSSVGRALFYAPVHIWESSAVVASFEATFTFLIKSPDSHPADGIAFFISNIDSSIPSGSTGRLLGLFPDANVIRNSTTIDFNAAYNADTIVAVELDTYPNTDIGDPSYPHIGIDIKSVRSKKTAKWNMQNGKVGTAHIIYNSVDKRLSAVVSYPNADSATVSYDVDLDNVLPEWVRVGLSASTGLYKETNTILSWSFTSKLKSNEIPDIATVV
Chain of Follistatin (Homo sapiens) (P19883 whole entry, looked up): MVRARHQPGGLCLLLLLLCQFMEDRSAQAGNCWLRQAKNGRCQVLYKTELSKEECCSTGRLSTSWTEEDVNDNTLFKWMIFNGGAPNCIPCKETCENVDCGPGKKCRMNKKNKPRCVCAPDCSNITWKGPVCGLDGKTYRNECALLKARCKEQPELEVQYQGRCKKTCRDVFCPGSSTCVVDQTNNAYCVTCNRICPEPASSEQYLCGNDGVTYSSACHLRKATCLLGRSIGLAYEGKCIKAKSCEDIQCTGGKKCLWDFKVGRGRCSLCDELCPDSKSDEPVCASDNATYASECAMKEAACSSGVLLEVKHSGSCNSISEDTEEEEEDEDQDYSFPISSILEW
Chain of Fibroblast growth factor 2 (Homo sapiens) (P09038 whole entry, looked up): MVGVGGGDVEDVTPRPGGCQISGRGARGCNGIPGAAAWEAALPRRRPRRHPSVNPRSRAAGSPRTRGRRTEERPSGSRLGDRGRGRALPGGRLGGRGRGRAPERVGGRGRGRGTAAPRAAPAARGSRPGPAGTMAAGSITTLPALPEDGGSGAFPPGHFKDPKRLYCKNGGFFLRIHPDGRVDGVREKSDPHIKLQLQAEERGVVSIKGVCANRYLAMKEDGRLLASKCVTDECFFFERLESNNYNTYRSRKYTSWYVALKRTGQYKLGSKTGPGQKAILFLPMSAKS
Chain of Focal adhesion kinase 1 (Homo sapiens) (Q05397 whole entry, looked up): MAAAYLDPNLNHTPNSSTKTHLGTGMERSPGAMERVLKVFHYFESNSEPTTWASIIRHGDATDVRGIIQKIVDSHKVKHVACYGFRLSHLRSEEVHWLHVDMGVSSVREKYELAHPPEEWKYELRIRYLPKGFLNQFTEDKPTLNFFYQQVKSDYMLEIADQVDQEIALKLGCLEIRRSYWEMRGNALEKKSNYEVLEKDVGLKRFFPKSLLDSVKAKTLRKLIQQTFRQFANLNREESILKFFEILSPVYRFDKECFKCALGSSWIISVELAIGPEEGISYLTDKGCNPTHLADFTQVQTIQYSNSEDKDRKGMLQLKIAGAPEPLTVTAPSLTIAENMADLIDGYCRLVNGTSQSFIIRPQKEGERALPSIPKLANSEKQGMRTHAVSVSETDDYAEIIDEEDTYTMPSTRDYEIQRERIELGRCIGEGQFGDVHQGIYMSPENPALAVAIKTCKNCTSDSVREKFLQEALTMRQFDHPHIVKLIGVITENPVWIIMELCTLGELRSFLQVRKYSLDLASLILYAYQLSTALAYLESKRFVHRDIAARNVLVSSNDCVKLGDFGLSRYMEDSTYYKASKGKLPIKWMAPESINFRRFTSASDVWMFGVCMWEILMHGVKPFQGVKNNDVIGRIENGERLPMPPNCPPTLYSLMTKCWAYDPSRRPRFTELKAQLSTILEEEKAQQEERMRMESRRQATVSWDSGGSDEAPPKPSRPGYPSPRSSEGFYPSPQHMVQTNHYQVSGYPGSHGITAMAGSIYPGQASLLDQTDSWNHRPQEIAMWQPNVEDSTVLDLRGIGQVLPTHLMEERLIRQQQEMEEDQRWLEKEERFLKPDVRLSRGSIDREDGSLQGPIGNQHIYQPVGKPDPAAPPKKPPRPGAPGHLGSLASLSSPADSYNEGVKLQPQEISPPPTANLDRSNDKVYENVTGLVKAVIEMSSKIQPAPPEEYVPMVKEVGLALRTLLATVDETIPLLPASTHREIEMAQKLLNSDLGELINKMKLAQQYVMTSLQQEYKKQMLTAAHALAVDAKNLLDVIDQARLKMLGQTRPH
Chain of Albumin (Bos taurus) (P02769 whole entry, looked up): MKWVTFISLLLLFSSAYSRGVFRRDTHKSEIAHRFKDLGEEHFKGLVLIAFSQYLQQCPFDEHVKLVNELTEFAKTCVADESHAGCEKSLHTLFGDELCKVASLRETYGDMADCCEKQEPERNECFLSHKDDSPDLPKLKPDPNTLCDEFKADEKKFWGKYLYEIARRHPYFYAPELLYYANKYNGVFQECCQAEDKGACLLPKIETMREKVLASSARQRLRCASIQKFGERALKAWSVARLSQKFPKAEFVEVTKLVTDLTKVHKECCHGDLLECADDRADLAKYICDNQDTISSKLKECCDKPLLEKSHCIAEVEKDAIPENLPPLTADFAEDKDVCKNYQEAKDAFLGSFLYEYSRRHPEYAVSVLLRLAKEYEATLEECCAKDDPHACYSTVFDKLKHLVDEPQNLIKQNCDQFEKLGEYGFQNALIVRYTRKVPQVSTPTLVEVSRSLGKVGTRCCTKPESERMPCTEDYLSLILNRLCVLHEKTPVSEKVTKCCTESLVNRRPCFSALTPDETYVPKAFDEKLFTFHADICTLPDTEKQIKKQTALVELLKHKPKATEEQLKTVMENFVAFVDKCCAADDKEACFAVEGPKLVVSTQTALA

Structure (SMILES) | composite z-score (Albumin (Bos taurus)) | composite Z-score [1] | composite z-score [2] | composite z-score [3] | composite z-score [4] | composite z-score [5] | composite z-score [6] | composite z-score (Sam68 (KHDRBS1)) | composite z-score [7] | composite z-score [8] | composite z-score [9] | composite z-score [10] | composite z-score [11] | composite z-score [12] | composite z-score [13] | composite z-score [14] | z-score [15] | composite z-score (Lefty1) | composite z-score [16] | z-score [17]
COc1ccc(C(O)C2C=CC3C(=O)N(Cc4ccccc4)C(=O)C3N2n2cnnc2)cc1OCc1ccccc1 (stereo not given) | 0.799 | -1.19 (inactive) | 0.0493 | -0.152 | 0.771 | 1.5 | -0.276 | 0.953 | -0.34 | 0.681 | -0.259 | 0.48 | 1.23 | 0.303 | 0.319 | -0.385 | -1.03 | 0.341 | 0.194 | 1.77 (inactive)
CC(CO)N1C(=O)[C@@H]2C3C(=O)OCCC/C=C\[C@H]3OC23C=CCN(C(C)(C)C)C(=O)[C@@H]13 (stereo not given in full) | -0.757 | -0.483 (inactive) | -0.103 | -0.167 | 0.872 | 0.295 | 0.198 | -0.0677 | -0.184 | 0.0099 | -0.286 | -0.615 | -0.05 | -0.47 | 0.122 | -0.0209 | -0.0344 | 0.476 | -0.452 | -0.562 (inactive)
CCOC(=O)[C@H]1C/C=C/C[C@H](C(=O)OCC)C(=O)O[C@H]2[C@@H](OC)O[C@H](CO)[C@@H](OC(=O)c3c(OC)cccc3OC)[C@@H]2OC1=O | 0.0961 | 0.338 (inactive) | 0.275 | -0.108 | 0.512 | 1.66 | 0.47 | 1.26 | 0.83 | 0.932 | 0.0181 | 1.12 | 0.523 | 0.661 | 0.706 | 0.418 | -0.927 | 0.639 | 0.0697 | -0.335 (inactive)
C=C(CCCC)/C(=C/C[C@H](OC(C)=O)c1ccccc1OCCO)c1cc(C(=O)OC)ccc1OC | 0.0908 | 0.0578 (inactive) | -0.141 | -0.117 | 0.767 | 0.0095 | 0.095 | 0.287 | -0.193 | -0.701 | -0.33 | 0.0376 | -0.0155 | -0.438 | 0.0341 | -0.196 | 1.39 | 0.0742 | -0.4 | -0.687 (inactive)
O=C1O[C@@H](c2ccccc2)[C@@H](c2ccccc2)N2[C@@H](c3ccccc3OCCO)[C@]3(C(=O)Nc4ccccc43)[C@@H](C(=O)Nc3nc4ccccc4s3)[C@H]12 | 0.827 | 0.703 (inactive) | 1.38 | -0.181 | 0.619 | 2.89 | 0.485 | 1.25 | -0.111 | 1.16 | 0.858 | 1.23 | 0.467 | 0.865 | 0.778 | 0.188 | -2 | 1.62 | 1.17 | -0.237 (inactive)
COCCOC(=O)N1C(=O)[C@@]2(c3cc(C#CCC(C(=O)OC)C(=O)OC)ccc31)[C@H](c1ccccc1OCCO)N1[C@H](c3ccccc3)[C@H](c3ccccc3)OC(=O)[C@H]1[C@@H]2C(=O)NC[C@H](O)c1ccccc1 | -0.841 | 0.577 (inactive) | 0.164 | 0.0568 | 0.483 | 1.47 | 0.412 | 1.3 | 0.972 | 1.16 | 1.33 | 1.15 | 0.9 | 0.749 | 1.37 | 1.83 | -0.671 | 1.41 | 0.339 | -0.182 (inactive)
CC(C)OC(=O)C=C1C[C@@H](c2ccccn2)O[C@@H](c2ccccn2)O1 | -0.47 | 0.92 (inactive) | 0.0942 | -0.12 | 0.775 | 0.407 | 1.32 | 0.216 | 1.49 | -0.333 | 0.772 | -0.0007 | -0.19 | 0.0108 | 1.34 | 0.935 | 0.0752 | 1.53 | 0.372 | 0.633 (inactive)
O=C1C2C=CC(C(O)CCc3ccccc3)N(Nc3ccccc3F)C2C(=O)N1c1ccccc1 (stereo not given) | 0.955 | -0.585 (inactive) | 0.331 | -0.0677 | 0.755 | 2.69 | 0.185 | 1.22 | -0.47 | 0.893 | 1.49 | 1.14 | 1.01 | 0.434 | 1.25 | -0.449 | 0.00533 | 0.0364 | 0.548 | 1.48 (inactive)
COCCOC(=O)N1C(=O)[C@@]2(c3cc(C#CCC(C(=O)OC)C(=O)OC)ccc31)[C@H](c1ccccc1OCCO)N1[C@H](c3ccccc3)[C@H](c3ccccc3)OC(=O)[C@H]1[C@@H]2C(=O)N1CCN(c2ncccn2)CC1 | 0.846 | 0.347 (inactive) | 0.225 | -0.0249 | 0.499 | 1.66 | 0.596 | 1.31 | 1.04 | 1.12 | 0.762 | 1.12 | 0.966 | 0.696 | 1.38 | 1.46 | -0.895 | 1.17 | 0.63 | 0.505 (inactive)
CCOC(=O)C1=CC[C@@H](c2ccccc2)N(S(=O)(=O)c2ccc(C)cc2)[C@H]1c1ccccc1C | 0.767 | -0.663 (inactive) | 0.183 | 0.103 | 0.743 | 0.838 | 0.201 | 0.841 | -0.0352 | 0.705 | 0.109 | 0.893 | 0.0769 | 0.394 | 0.74 | 0.545 | 1.86 | 0.384 | 0.406 | 2.49 (inactive)
CC(C)C(CO)N1C(=O)[C@@H]2C3C(=O)OCCC/C=C\[C@H]3OC23C=CCN(CCN2CCOCC2)C(=O)[C@@H]13 (stereo not given in full) | 0.692 | -0.298 (inactive) | -0.21 | -0.0928 | 0.463 | -0.301 | 0.395 | -0.362 | -0.254 | -0.724 | -0.92 | -1.54 | -0.0582 | -0.0904 | 0.113 | 0.164 | -0.835 | 0.579 | -1.24 | -0.519 (inactive)
